# Measured values: article PMC5540273 (PLoS ONE, 2017)
# Where two headings read alike, the source gives them in different places.
# Assays:
# VPS34 = tested on: T1, VPS34
# T1 construct: gene PIK3C3
# AAK1 = settings: n = 1
# ABL1-nonphosphorylated = settings: n = 1
# ABL1-phosphorylated = settings: n = 1
# ABL2 = settings: n = 1
# ACVR1B = settings: n = 1
# ACVR1 = settings: n = 1
# ACVR2A = settings: n = 1
# YANK3 = tested on: T2, YANK3
# T2 construct: gene STK32C
# YSK1 = tested on: T3, YSK1
# T3 construct: gene STK25
# [1] = concentration: 1 μM, replicates: in singlicate
# 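For %Inh in this document: KINOMEscan kinase panel screen.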
# 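For Kd in this document: kd values determined as follow-up on hits from a single-replicate KINOMEscan panel screen.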
structure (smiles),measurement,setting,value
O=c1cc(N2CCOCC2)nc2n(Cc3cccc(Cl)c3Cl)ccn12 [GSK2286295],Kd,VPS34,0.0021 µM
same,%Inh,AAK1; [1],6%
same,%Inh,ABL1-nonphosphorylated; [1],0%
same,%Inh,ABL1-phosphorylated; [1],0%
same,%Inh,ABL2; [1],3%
same,%Inh,ACVR1B; [1],0%
same,%Inh,ACVR1; [1],0%
same,%Inh,ACVR2A; [1],0%
CCCc1ccc(S(=O)(=O)NC2CCN(c3ccnc(Nc4ccc(F)cc4)n3)C2)cc1 (stereo not drawn) [GSK1379715],Kd,YANK3,> 10 µM
same,Kd,YSK1,> 10 µM
same,%Inh,AAK1; [1],1%
same,%Inh,ABL1-nonphosphorylated; [1],0%
same,%Inh,ABL1-phosphorylated; [1],0%
same,%Inh,ABL2; [1],6%
same,%Inh,ACVR1B; [1],0%
same,%Inh,ACVR1; [1],16%
same,%Inh,ACVR2A; [1],0%
Fc1cc(Cl)ccc1Nc1ccnc2cc(-c3ccc(CN4CCCCC4)o3)ccc12 [GW560116],%Inh,AAK1; [1],1%
same,%Inh,ABL1-nonphosphorylated; [1],47%
same,%Inh,ABL1-phosphorylated; [1],49%
same,%Inh,ABL2; [1],14%
same,%Inh,ACVR1B; [1],0%
same,%Inh,ACVR1; [1],5%
same,%Inh,ACVR2A; [1],0%
COc1ccc(C2=C(Nc3cccc(C(=O)O)c3)C(=O)NC2=O)cc1 [SB-390765],%Inh,AAK1; [1],4%
same,%Inh,ABL1-nonphosphorylated; [1],35%
same,%Inh,ABL1-phosphorylated; [1],0%
same,%Inh,ABL2; [1],1%
same,%Inh,ACVR1B; [1],7%
same,%Inh,ACVR1; [1],100%
same,%Inh,ACVR2A; [1],0%
CC(=O)Nc1nc2cnc(Nc3cc(NC(=O)c4cccc(CCC#N)c4)ccc3C)nc2s1,%Inh,AAK1; [1],6%
same,%Inh,ABL1-nonphosphorylated; [1],94.8%
same,%Inh,ABL1-phosphorylated; [1],29%
same,%Inh,ABL2; [1],29%
same,%Inh,ACVR1B; [1],0%
same,%Inh,ACVR1; [1],0%
same,%Inh,ACVR2A; [1],0%
COc1cc2nccc(Nc3ccc(NC(=O)c4ccc(C)cc4)c(O)c3)c2cc1OC.Cl [GW440132],%Inh,AAK1; [1],12%
same,%Inh,ABL1-nonphosphorylated; [1],28%
same,%Inh,ABL1-phosphorylated; [1],0%
same,%Inh,ABL2; [1],16%
same,%Inh,ACVR1B; [1],13%
same,%Inh,ACVR1; [1],0%
same,%Inh,ACVR2A; [1],0%
Cc1ccc(NC(=O)Nc2cccc(C(F)(F)F)c2)cc1 [GSK955403],%Inh,AAK1; 1 µM,26%
same,%Inh,ABL1-nonphosphorylated; 1 µM,49%
same,%Inh,ABL1-phosphorylated; 1 µM,23%
same,%Inh,ABL2; 1 µM,3%
same,%Inh,ACVR1B; 1 µM,85%
same,%Inh,ACVR1; 1 µM,10%
same,%Inh,ACVR2A; 1 µM,2%
Cn1ccc2ncnc(Oc3cccc(C(=O)Nc4ccccc4)c3)c21,%Inh,AAK1; [1],22%
same,%Inh,ABL1-nonphosphorylated; [1],0%
same,%Inh,ABL1-phosphorylated; [1],0%
same,%Inh,ABL2; [1],0%
same,%Inh,ACVR1B; [1],1%
same,%Inh,ACVR1; [1],100%
same,%Inh,ACVR2A; [1],0%
O=S(=O)(c1ccc(-c2ccnc3[nH]ccc23)cc1)N1CCCC1 [GSK846226],%Inh,AAK1; [1],60%
same,%Inh,ABL1-nonphosphorylated; [1],0%
same,%Inh,ABL1-phosphorylated; [1],0%
same,%Inh,ABL2; [1],0%
same,%Inh,ACVR1B; [1],0%
same,%Inh,ACVR1; [1],24%
same,%Inh,ACVR2A; [1],0%
